# High-throughput results as filed in PubChem BioAssay.
# The list is not random: actives were taken first. Their share in the collection is about 28%.
# CYP2C9 inh = blockers of cytochrome P450 2C9 activity – biochemical, luminescence, ADME assay, primary screen; P11712; CYP2C9 Supersomes, luciferin-H conversion; inhibition, % at 5 µM; 96,000 tested, 20% active; AID 777, 2007;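 active = blocking of liver enzyme CYP2C9 beyond about 50% at 5 µM, limit read from the data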
# CYP2C9 activ = human CYP2C9 activators, primary screen, biochemical, luminescence. Cytochrome P450 2C9 (Homo sapiens), P11712. recombinant CYP2C9, luciferin-H conversion; hits give high values; factor 1 = untreated enzyme, 0 = blocked. activation factor at 5 µM. 96,000 tested, 1.4% active. AID 1024, 2008;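 active = activation factor of 2 or more for CYP2C9 at a 5 µM dose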;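 also: 0 = sulfaphenazole-blocked wells and 1 = vehicle-only wells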
# CYP2C19 inhib = blockers of cytochrome P450 2C19 activity – biochemical, luminescence, ADME assay, primary screen; P33261; AID 778, 2007; inhibition, % at 5 µM; CYP2C19 Supersomes, luciferin-H EGE luminescence, 30 min; 96,000 tested, 21% active;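 active = CYP2C19 inhibition above a set limit at 5 µM in the primary screen, cut at about 50% in these data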;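 also: plate controls were negative control wells for no effect and 2.5 mM tranylcypromine positive control for full effect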
# Target sequence (P33261 whole entry, looked up): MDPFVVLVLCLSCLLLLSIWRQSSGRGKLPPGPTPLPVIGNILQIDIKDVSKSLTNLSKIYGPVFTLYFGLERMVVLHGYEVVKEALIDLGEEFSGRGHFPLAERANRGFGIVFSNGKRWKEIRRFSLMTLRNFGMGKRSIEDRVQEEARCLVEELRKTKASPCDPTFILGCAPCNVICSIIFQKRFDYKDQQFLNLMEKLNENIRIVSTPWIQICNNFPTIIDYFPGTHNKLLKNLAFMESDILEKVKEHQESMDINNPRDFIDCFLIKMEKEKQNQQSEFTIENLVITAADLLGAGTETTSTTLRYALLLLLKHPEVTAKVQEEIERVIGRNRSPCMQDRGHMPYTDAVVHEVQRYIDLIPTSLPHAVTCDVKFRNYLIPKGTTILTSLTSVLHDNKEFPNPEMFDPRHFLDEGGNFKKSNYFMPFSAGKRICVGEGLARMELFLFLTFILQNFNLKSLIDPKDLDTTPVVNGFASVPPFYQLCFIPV
# PLK1 PBD inh = Plk1 polo box domain binding inhibitors, primary screen, biochemical, fluorescence polarization. Serine/threonine-protein kinase PLK1 (Homo sapiens), P53350. Plk1 PBD phosphopeptide binding. inhibition, %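 (tested at about 20 µM)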. 97,000 tested, 0.13% active; in the data active = inhibition above about 34%, passing the limit was not always enough
# PLK1 inh = human PLK1 kinase inhibitors, primary screen, biochemical, TR-FRET; recombinant PLK1 kinase, TR-FRET peptide phosphorylation; inhibition, % at 10 µM; 97,000 tested, 0.53% active;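 active = inhibition of 50% or more in the single-concentration screen; inactive = inhibition below 50%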;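 also: 0% = DMSO max control and 100% = H-89 dihydrochloride min control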
# CYP2C19 activ = human CYP2C19 activators, primary screen, biochemical, luminescence; Cytochrome P450 2C19 (Homo sapiens), P33261; recombinant CYP2C19, luciferin-H EGE luminescence; hits give high values; 0 = fully inhibited enzyme, 1 = untreated enzyme; activation factor at 5 µM; 96,000 tested, under 10 active; AID 1025, 2008;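 active = activation factor of at least 2 at 5 µM in the primary screen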;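 also: 0 = wells with 2.5 mM tranylcypromine and 1 = vehicle-only wells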
# * hit, by the source's call; . = no result shown.
SMILES,CYP2C9 inh,CYP2C9 activ,CYP2C19 inhib,PLK1 PBD inh,PLK1 inh,CYP2C19 activ
COc1ccc(C(=O)N2CCN(S(=O)(=O)c3cc(Cl)ccc3OC)CC2)cc1,-17,1.2,67*,-5,-4,0.3
O=c1c2ccccc2nc(SCc2cc(F)cc3c2OCOC3)n1Cc1ccco1,40,0.6,30,10,-1,0.7
O=C1c2ccccc2C(=O)N1Cc1nc(-c2ccccc2)no1,14,0.9,49,.,.,0.5
Cc1nc2ccc(NC(=O)N3CCN(c4ccccn4)CC3)cc2s1,80*,0.2,22,-31,-2,0.8
O=C(CSCc1cnn(-c2ccccc2)c1-n1cccc1)NCC1CCCO1 (configuration not stated),79*,0.2,80*,3,-10,0.2
CCOC(=O)CN1C(=O)CSc2ccccc21,-5,1.1,9,-10,-17,0.9
O=C(c1ccco1)N1CCN(C(=O)c2ccccc2OC(=O)C23CC4CC(CC(C4)C2)C3)CC1,65*,0.3,79*,-34,-12,0.2
CSc1nc(C)cc(OCCNS(=O)(=O)c2cc(C)ccc2C)n1,46,0.5,40,.,.,0.6
O=C(NCCN1CCOCC1)Nc1ccc(Cl)cc1Cl,-6,1.1,6,-16,-3,0.9
O=C(O)CSc1nc2ccccc2[nH]1,-8,1.1,-14,23,-23,1.1
Nc1ccc(C23CC4CC(CC(CO)(C4)C2)C3)cc1,20,0.8,71*,-17,-13,0.3
Cc1ccc(NC(=O)CC2S/C(=N/c3nccs3)N(C)C2=O)c(C)c1 (configuration not stated),98*,0,96*,8,-1,0
O=C(O)CCCC(=O)N1CCc2cc(S(=O)(=O)N3CCc4ccccc43)ccc21,8,0.9,-20,9,13,1.2
COc1ccc(NC(=O)c2nnn(Cc3ccc(SC)cc3)c2N)c(OC)c1,-147,2.5*,5,-8,-5,1
Nc1nnc(CCOc2ccccc2Cl)s1,2,1,18,12,1,0.8
Cc1occc1-c1nnc(SCC(=O)N2CCc3ccccc32)o1,16,0.8,74*,-14,-8,0.3
CCOc1cc(CNCCc2ccc(S(N)(=O)=O)cc2)cc(Cl)c1OCc1ccccc1,22,0.8,23,16,-7,0.8
CC(=O)NC(C)C(=O)OCc1ccc(Cl)cc1Cl (configuration not stated),-168,2.7*,59*,-20,-9,0.4
Cc1ccc(C)c(S(=O)(=O)N2C(=S)NC(=O)C2C(C)C)c1 (configuration not stated),95*,0,56*,-25,-1,0.4
COc1ccc(-c2nc3cccc(C)n3c2NCc2ccco2)cc1OC,11,0.9,26,-12,-18,0.7
COc1c(C(C)C)cc(NC(C)=O)cc1C(C)C,25,0.7,89*,2,0,0.1
COc1ccc(NC(=O)c2oc3ccccc3c2NC(=O)c2ccco2)c(OC)c1,36,0.6,10,-6,-14,0.9
Cc1cccc(C(=O)NN2C(=O)C3C(c4ccccc4)C=CC(c4ccccc4)C3C2=O)c1 (configuration not stated),49,0.5,49,-4,-12,0.5
CCS(=O)(=O)N1Cc2ccccc2CC1C(=O)Nc1ccc(C)cc1 (configuration not stated),61*,0.4,86*,33,-3,0.1
O=C(CCCOc1ccc(Cl)cc1Cl)n1nnc2ccccc21,.,.,.,-16,-3,.
SMILES,CYP2C9 inh,CYP2C9 activ,CYP2C19 inhib,PLK1 PBD inh,PLK1 inh,CYP2C19 activ
O=C(c1ccc2snnc2c1)N1CCCC1,10,0.9,28,24,-10,0.7
COc1cccc(C2=CC(c3cc(OC)ccc3OC)n3nnnc3N2)c1 (configuration not stated),68*,0.3,35,.,.,0.6
CCn1c(-c2cc(-c3cccc(OC)c3)nc3ccccc23)n[nH]c1=S,91*,0.1,-11,7,-6,1.1
O=C(CSc1nnc(-c2ccc(Br)cc2)o1)Nc1cccc2ccccc12,74*,0.3,70*,-12,-10,0.3
Cn1c(-c2ccc(CN3CCCCC3)o2)nc2ccccc21,2,1,5,23,-10,1
COc1ccc(C2c3c(oc4ccc(C)cc4c3=O)C(=O)N2c2cc(C)ccn2)cc1OC (configuration not stated),64*,0.4,8,-15,-9,0.9
OCCSc1nc2ccccc2n1CCOc1ccccc1,78*,0.2,91*,28,-4,0.1
N#CCCn1c(SCC(=O)NCc2ccco2)nc2ccccc21,-32,1.3,42,4,-3,0.6
O=C(CSc1ncnc2c1nnn2-c1ccc(F)cc1)NCC1CCCO1 (configuration not stated),23,0.8,19,10,-13,0.8
CCCN(CCC)c1nc(NC2CCN(C(=O)OCC)CC2)nc(OC)n1,49,0.5,31,-2,-12,0.7
CC(=O)C1=C(C)NC(SCc2cccc([N+](=O)[O-])c2)=C(C#N)C1c1ccco1 (configuration not stated),84*,0.2,100*,14,-9,0
O=C(c1ccc(CNc2c(N3CCCC3)c(=O)c2=O)cc1)N1CCc2ccccc2C1,50*,0.5,35,-15,-13,0.6
CCSc1nnc(-c2cccc(S(=O)(=O)N(C)C)c2)n1-c1cc(OC)ccc1OC,84*,0.2,70*,-18,-12,0.3
CCOC(=O)C1CCCN(CCC(=O)Nc2ccc(C)cc2)C1 (configuration not stated),.,.,.,5,-14,.
COC(=O)C1=C(C)N(c2ccc(OC)c(OC)c2)C(=O)C1,74*,0.3,18,.,.,0.8
Cc1nc2c(C(=O)N3CCN(C)CC3)cnn2c(C)c1Cc1ccc(Cl)cc1,26,0.7,82*,-10,-5,0.2
CN(Cc1ccc(O)cc1)C1CCCCC1,-15,1.2,-3,-8,7,1
CCCc1nnc(NC(=O)CCCN2C(=O)c3ccccc3C2=O)s1,30,0.7,6,-2,-3,0.9
Cc1ccc(SCCNC(=O)c2ccc(C)c([N+](=O)[O-])c2)cc1,47,0.5,51*,-6,-8,0.5
Cc1ccc(NC2c3ncccc3C(=O)N2Cc2ccc(F)cc2)cc1 (configuration not stated),53*,0.5,32,-23,0,0.7
